What all share (conditions): modulator concentration 10 µM
Experiment [1] relates to RAW-Dual (murine macrophage reporter line). In words: NF-kB reporter (SEAP) activity fold change vs agonist alone; higher = enhanced NF-kB activity. A digest of the protocol: (§1)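 Overnight stimulation with a PRR agonist followed pre-incubation for 1 hour at 37 °C with compound at 10 μM final. This was done in RAW-Dual murine macrophage reporter cells seeded at 50 000 per well in 384-well plates. NF-κB (SEAP, QUANTI-Blue absorbance at 620 nm) and IRF (Lucia luciferase, QUANTI-Luc luminescence) were read from the supernatant. Each reporter's fold change relative to the mean agonist-only control on the same plate was averaged over replicate plates.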

The test system is the same in experiment [2]. In words: IRF reporter (Lucia luciferase) activity fold change vs agonist alone; higher = enhanced IRF activity. The essentials: as §1
Experiment [3] shares this test system. In words: viability score (confluency relative to resting cells, overnight) (fraction); higher = more viable, active = viable (0.7 or more). The essentials: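 Confluency was the readout: RAW-Dual macrophages were imaged with IncuCyte after an overnight exposure to compound at 10 μM final. IncuCyte software produced two masks over all imaged wells. The viability score expresses confluency against resting cells, and both masks had to exceed 70% of resting cells for a compound to meet the cutoff.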

The mark [4] stands for this setting: agonist: CpG ODN 1826 0.5 ug/mL.

± gives the standard deviation.

The results in this text go back to the supplement of paper PMC10646978.

On to `COC(=O)Nc1nc2ccc(S(=O)c3ccccc3)cc2[nH]1` (configuration not stated), for which the NF-kB reporter in experiment [1] (setting [4]) is 1.1 ± 0.065; in experiment [1] (agonist: LPS 0.1 ug/mL) it was 1.04 ± 0.11; in experiment [1] (agonist: MPLA […]), 1.12 ± 0.059. Further, the IRF reporter was 0.279 ± 0.081 in experiment [2] (agonist: 3'3'-cGAMP 10 ug/mL), 0.924 ± 0.11 in experiment [2] (agonist: LPS 0.1 ug/mL) and 0.536 ± 0.18 in experiment [2] (agonist: MPLA […]). In experiment [3], the viability score is 1.01 (active).
Take `COc1ccc(Nc2nc(Nc3ccc4ncccc4c3)nc(N3CCOCC3)n2)cc1`: the NF-kB reporter in experiment [1] (setting [4]) was found to be 0.279 ± 0.013; in experiment [1] (agonist: LPS 0.1 ug/mL), 1.36 ± 0.11; in experiment [1] (agonist: MPLA […]), 2.85 ± 0.15. The figures for the IRF reporter in experiment [2] (agonist: 3'3'-cGAMP 10 ug/mL), in experiment [2] (agonist: LPS 0.1 ug/mL) and in experiment [2] (agonist: MPLA […]) were 0.34 ± 0.015, 1.61 ± 0.24 and 2.74 ± 0.57, respectively. The viability score in experiment [3] was 0.904 (active).
Regarding `CC(/C=C1\SC(=S)N(CC(=O)O)C1=O)=C\c1ccccc1`, the values for the NF-kB reporter in experiment [1] (setting [4]), in experiment [1] (agonist: LPS 0.1 ug/mL) and in experiment [1] (agonist: MPLA […]) were 0.7 ± 0.036, 0.822 ± 0.093 and 1.05 ± 0.094, respectively. Also, the IRF reporter is 0.977 ± 0.048 in experiment [2] (agonist: 3'3'-cGAMP 10 ug/mL), 1.4 ± 0.29 in experiment [2] (agonist: LPS 0.1 ug/mL) and 1.66 ± 0.52 in experiment [2] (agonist: MPLA […]). The viability score in experiment [3] is 0.962 (active).
On to `Oc1ccc(/C=C/c2cc(O)cc(O)c2)cc1`, for which the results for the NF-kB reporter in experiment [1] (setting [4]), in experiment [1] (agonist: LPS 0.1 ug/mL) and in experiment [1] (agonist: MPLA […]) were 1.06 ± 0.16, 1.23 ± 0.28 and 1.11 ± 0.084, respectively. Besides, the IRF reporter amounted to 0.695 ± 0.041 in experiment [2] (agonist: 3'3'-cGAMP 10 ug/mL), 0.845 ± 0.13 in experiment [2] (agonist: LPS 0.1 ug/mL) and 0.798 ± 0.12 in experiment [2] (agonist: MPLA […]). Moreover, the viability score in experiment [3] was 0.982 (active).
Take `O=C(COc1ccc2ccccc2c1)NCC#CCN1CCCCC1`: the NF-kB reporter in experiment [1] (setting [4]) was 0.854 ± 0.036; in experiment [1] (agonist: LPS 0.1 ug/mL), 0.981 ± 0.078; in experiment [1] (agonist: MPLA […]), 1.07 ± 0.064. For the same compound, the IRF reporter in experiment [2] (agonist: 3'3'-cGAMP 10 ug/mL) was 1 ± 0.048; in experiment [2] (agonist: LPS 0.1 ug/mL), 1.27 ± 0.29; in experiment [2] (agonist: MPLA […]), 1.48 ± 0.49. For the same compound, the viability score in experiment [3] is 0.956 (active).
Regarding `Fc1ccc(Nc2nc(NN=Cc3ccccc3Cl)nc(N3CCCCC3)n2)cc1`, the NF-kB reporter in experiment [1] (setting [4]) worked out at 1.02 ± 0.17; in experiment [1] (agonist: LPS 0.1 ug/mL) it was 1.26 ± 0.13; in experiment [1] (agonist: MPLA […]), 1.4 ± 0.31. Besides, the IRF reporter in experiment [2] (agonist: 3'3'-cGAMP 10 ug/mL) came out at 0.992 ± 0.071; in experiment [2] (agonist: LPS 0.1 ug/mL), 1.1 ± 0.19; in experiment [2] (agonist: MPLA […]), 1.48 ± 0.24. Besides, the viability score in experiment [3] is 0.961 (active).
Consider `O=C1OCCN1C1CCN(C(=O)C2(c3ccc(F)cc3)CC2)C1` (configuration not stated), for which the NF-kB reporter in experiment [1] (setting [4]) is 0.862 ± 0.094; in experiment [1] (agonist: LPS 0.1 ug/mL), 0.907 ± 0.16; in experiment [1] (agonist: MPLA […]), 1.06 ± 0.074. The IRF reporter in experiment [2] (agonist: 3'3'-cGAMP 10 ug/mL) is 0.843 ± 0.15; in experiment [2] (agonist: LPS 0.1 ug/mL), 1.28 ± 0.3; in experiment [2] (agonist: MPLA […]), 1.45 ± 0.51. In experiment [3], the viability score was 0.951 (active).
`Br.O=S(=O)(c1ccc(-c2csc(Nc3ccc(F)cc3)n2)cc1)N1CCOCC1`: the results for the NF-kB reporter in experiment [1] (setting [4]), in experiment [1] (agonist: LPS 0.1 ug/mL) and in experiment [1] (agonist: MPLA […]) were 0.769 ± 0.068, 0.989 ± 0.075 and 2.17 ± 0.15, respectively. Moreover, the IRF reporter came to 0.768 ± 0.096 in experiment [2] (agonist: 3'3'-cGAMP 10 ug/mL), 0.948 ± 0.054 in experiment [2] (agonist: LPS 0.1 ug/mL) and 1.55 ± 0.1 in experiment [2] (agonist: MPLA […]). For the same compound, the viability score in experiment [3] was 0.997 (active).
As for `CC1=C(C)CC2C(=O)N(c3ccccc3C)C(=O)C2C1` (configuration not stated), the NF-kB reporter came to 0.797 ± 0.064 in experiment [1] (setting [4]), 0.889 ± 0.068 in experiment [1] (agonist: LPS 0.1 ug/mL) and 1.06 ± 0.12 in experiment [1] (agonist: MPLA […]). The IRF reporter was 0.982 ± 0.045 in experiment [2] (agonist: 3'3'-cGAMP 10 ug/mL), 1.35 ± 0.078 in experiment [2] (agonist: LPS 0.1 ug/mL) and 1.33 ± 0.15 in experiment [2] (agonist: MPLA […]). In experiment [3], the viability score is 1.01 (active).
For the compound `O=C(NCCc1nc(C2CC2)cc(C(F)(F)F)n1)c1c(F)cccc1Cl`, the NF-kB reporter in experiment [1] (setting [4]) is 1.01 ± 0.079; in experiment [1] (agonist: LPS 0.1 ug/mL), 1.11 ± 0.087; in experiment [1] (agonist: MPLA […]), 0.943 ± 0.11. In addition, the IRF reporter in experiment [2] (agonist: 3'3'-cGAMP 10 ug/mL) is 1.01 ± 0.053; in experiment [2] (agonist: LPS 0.1 ug/mL) it was 1.13 ± 0.086; in experiment [2] (agonist: MPLA […]), 1.07 ± 0.12. For the same compound, the viability score in experiment [3] was 1 (active).
Regarding `CC(C)c1ccc2oc3nc(N)c(C(=O)O)cc3c(=O)c2c1`, the NF-kB reporter in experiment [1] (setting [4]) was found to be 1.2 ± 0.16; in experiment [1] (agonist: LPS 0.1 ug/mL), 1.23 ± 0.15; in experiment [1] (agonist: MPLA […]), 0.91 ± 0.052. Besides, the IRF reporter in experiment [2] (agonist: 3'3'-cGAMP 10 ug/mL) is 0.858 ± 0.026; in experiment [2] (agonist: LPS 0.1 ug/mL), 1.28 ± 0.32; in experiment [2] (agonist: MPLA […]), 1.16 ± 0.18. In addition, the viability score in experiment [3] was 0.993 (active).
On to `CNC(C)CCC=C(C)C.CNC(C)CCC=C(C)C` (configuration not stated) [Prestw-1023], for which the NF-kB reporter in experiment [1] (setting [4]) is 1.07 ± 0.082; in experiment [1] (agonist: LPS 0.1 ug/mL), 0.976 ± 0.12; in experiment [1] (agonist: MPLA […]), 1.01 ± 0.16. Moreover, the IRF reporter in experiment [2] (agonist: 3'3'-cGAMP 10 ug/mL) was 1 ± 0.047; in experiment [2] (agonist: LPS 0.1 ug/mL), 1.17 ± 0.16; in experiment [2] (agonist: MPLA […]), 1.23 ± 0.28. In experiment [3], the viability score was 1.04 (active).
Regarding `COc1ccc(OC)c(Nc2nc(-c3c(C)nc4ccccn34)cs2)c1`, the results for the NF-kB reporter in experiment [1] (setting [4]), in experiment [1] (agonist: LPS 0.1 ug/mL) and in experiment [1] (agonist: MPLA […]) were 1.35 ± 0.22, 1.45 ± 0.12 and 1.58 ± 0.13, respectively. Further, the results for the IRF reporter in experiment [2] (agonist: 3'3'-cGAMP 10 ug/mL), in experiment [2] (agonist: LPS 0.1 ug/mL) and in experiment [2] (agonist: MPLA […]) were 0.241 ± 0.0091, 1.25 ± 0.22 and 1.53 ± 0.24, respectively. In addition, in experiment [3], the viability score is 0.967 (active).
In the case of `CC1CCc2cc(F)cc3c(=O)c(C(=O)O)cn1c23` (configuration not stated), the NF-kB reporter was 0.961 ± 0.13 in experiment [1] (setting [4]), 1.01 ± 0.074 in experiment [1] (agonist: LPS 0.1 ug/mL) and 1.01 ± 0.066 in experiment [1] (agonist: MPLA […]). Also, the IRF reporter in experiment [2] (agonist: 3'3'-cGAMP 10 ug/mL) was determined as 0.955 ± 0.066; in experiment [2] (agonist: LPS 0.1 ug/mL), 0.872 ± 0.031; in experiment [2] (agonist: MPLA […]), 0.86 ± 0.16. Moreover, in experiment [3], the viability score was 0.999 (active).
Regarding `CC1(C)CC(NC(=O)c2cccnc2-c2nc3ccccc3s2)CC(C)(C)N1`, the NF-kB reporter in experiment [1] (setting [4]) stood at 0.747 ± 0.078; in experiment [1] (agonist: LPS 0.1 ug/mL), 0.964 ± 0.083; in experiment [1] (agonist: MPLA […]), 0.948 ± 0.19. Further, the figures for the IRF reporter in experiment [2] (agonist: 3'3'-cGAMP 10 ug/mL), in experiment [2] (agonist: LPS 0.1 ug/mL) and in experiment [2] (agonist: MPLA […]) were 0.892 ± 0.048, 1.06 ± 0.067 and 1.12 ± 0.09, respectively. For the same compound, the viability score in experiment [3] was 0.998 (active).
Turning to `C#CC1(O)CCC2C3CCC4=Cc5oncc5CC4(C)C3CCC21C` (configuration not stated), the figures for the NF-kB reporter in experiment [1] (setting [4]), in experiment [1] (agonist: LPS 0.1 ug/mL) and in experiment [1] (agonist: MPLA […]) were 1.26 ± 0.31, 1.27 ± 0.094 and 1.2 ± 0.082, respectively. Also, the values for the IRF reporter in experiment [2] (agonist: 3'3'-cGAMP 10 ug/mL), in experiment [2] (agonist: LPS 0.1 ug/mL) and in experiment [2] (agonist: MPLA […]) were 0.787 ± 0.046, 1.35 ± 0.2 and 1.56 ± 0.15, respectively. Besides, the viability score in experiment [3] was 0.958 (active).
